CRFBP-R2 agonist: CRF-BP/CRF-R2 complex agonism; HEK293 CRF-R2/CRF-BP, calcium dye fluorescence (FLIPR); percent of saturating CRF peptide response; activation, % at 13.2 µM; actives 0.46% (n = 350,000); AID 588473;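 active = activation of at least 50%, plus an integration ratio under a set limit after plate pattern correction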;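 note: plate controls were neutral control wells without compound for no effect and CRF at EC100 for full effect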
cardiac RTF act: cardiac RTF calcium sensitization; activation, % at 7.2 µM; P19429+P45379; actives 0.24% (n = 340,000); IANBD-labeled TnC RTF fluorescence at EC20 calcium; 0% EC20 calcium, 100% full calcium;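 active = activation above the mean over all tested compounds plus 3 SD, cut at about 30% in these data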;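 note: rise in fluorescence read as greater calcium sensitivity of cardiac thin filaments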
IDE inh: inhibits human insulin-degrading enzyme in HEK cells | P14735 | FAbetaB cleavage, fluorescence polarization | inhibition, % at 5.59 µM | actives 0.41% (n = 320,000) | AID 434962;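 active = percent inhibition above the average of all tested compounds plus 3 SD, set per screening campaign, cut at about 16% in these data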;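 note: IDE supplied by intact live HEK cells; FP after avidin binding of uncleaved biotin substrate so inhibition keeps polarization high; 0% = DMSO wells and 100% = 60 µM reference IDE inhibitor Ii1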
Target sequence (P14735 whole entry, looked up): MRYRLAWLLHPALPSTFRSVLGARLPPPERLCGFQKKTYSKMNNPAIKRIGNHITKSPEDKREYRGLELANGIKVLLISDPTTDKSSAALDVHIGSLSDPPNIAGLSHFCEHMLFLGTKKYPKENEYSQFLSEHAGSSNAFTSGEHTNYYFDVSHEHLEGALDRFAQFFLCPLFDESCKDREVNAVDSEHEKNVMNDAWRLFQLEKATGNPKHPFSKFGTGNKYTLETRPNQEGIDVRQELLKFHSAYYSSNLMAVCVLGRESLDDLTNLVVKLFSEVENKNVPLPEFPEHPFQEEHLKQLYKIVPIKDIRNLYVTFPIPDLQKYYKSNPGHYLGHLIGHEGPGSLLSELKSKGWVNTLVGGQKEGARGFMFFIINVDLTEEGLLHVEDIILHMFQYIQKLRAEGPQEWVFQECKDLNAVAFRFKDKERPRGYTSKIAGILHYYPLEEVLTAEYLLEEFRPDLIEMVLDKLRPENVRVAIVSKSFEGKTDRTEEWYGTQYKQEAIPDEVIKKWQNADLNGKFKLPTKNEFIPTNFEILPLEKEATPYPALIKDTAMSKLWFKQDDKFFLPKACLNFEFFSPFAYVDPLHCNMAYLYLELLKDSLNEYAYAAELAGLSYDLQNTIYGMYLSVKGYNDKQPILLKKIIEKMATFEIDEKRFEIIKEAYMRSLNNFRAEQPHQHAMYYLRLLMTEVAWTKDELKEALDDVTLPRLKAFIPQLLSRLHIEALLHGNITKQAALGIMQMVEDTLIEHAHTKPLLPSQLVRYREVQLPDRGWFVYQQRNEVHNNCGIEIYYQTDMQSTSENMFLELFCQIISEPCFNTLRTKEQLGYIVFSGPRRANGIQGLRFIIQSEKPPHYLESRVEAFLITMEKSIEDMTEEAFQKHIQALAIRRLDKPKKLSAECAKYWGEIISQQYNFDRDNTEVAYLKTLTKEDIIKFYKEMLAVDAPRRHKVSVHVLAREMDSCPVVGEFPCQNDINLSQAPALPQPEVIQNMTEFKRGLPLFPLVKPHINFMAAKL
CRFBP-R2 block: blocks CRF-induced signaling of the CRF-BP/CRF-R2 complex. inhibition, % at 11.8 µM. AID 588475. HEK293 CRF-R2/CRF-BP, CRF-induced calcium fluorescence. actives 0.59% (n = 350,000);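 active = inhibition of the ligand-induced calcium signal above about 50% at the single tested concentration, limit read from the data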
RTF Ca sens inh: cardiac RTF calcium desensitization | P19429+P45379 | IANBD-labeled cardiac RTF, Ca2+ fluorescence | inhibition, % at 7.15 µM | actives 0.12% (n = 340,000);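 active = inhibition above the mean inhibition of all tested compounds plus 3 SD, cut at about 17% in these data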;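 note: assay run at fixed EC70 calcium of 1.6 mM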
IDE act: activators of human insulin-degrading enzyme in cells; P14735; actives 0.073% (n = 340,000); activation, % at 5.96 µM; HEK cells, FAbeta-B cleavage, fluorescence polarization; 0% vehicle, 100% cell-free pure enzyme wells;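 active = activation above the mean of all tested compounds plus 3 SD, set per screening campaign, cut at about 17% in these data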
IDE cell inh cf: cellular human IDE inhibition, confirmation; HEK cells, FAbetaB cleavage, fluorescence polarization; shares compounds with IDE inh; actives 51% (n = 1,200); inhibition, % at 5.59 µM; AID 435028;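 active = mean inhibition across triplicate wells above the cutoff set by the earlier primary insulin-degrading enzyme screen, cut at about 16% in these data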;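 note: 0% = DMSO wells and 100% = 60 µM reference IDE inhibitor Ii1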
HEK293 tox: HEK cell cytotoxicity, counter-screen for IDE inhibitors. shares compounds with IDE inh. actives 28% (n = 1,200). inhibition, % at 5.59 µM. AID 449730. HEK293 cytotoxicity, ATP luminescence; in the data active = inhibition above about 22%;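 note: 0% = vehicle wells and 100% = reference cytotoxic drug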
* marks the source's active call; other numbers are inactive results. Hits are enriched below; roughly 1.5% of the tested compounds scored in any of these assays.

`O=c1[nH]c2ccc(S(=O)(=O)Nc3ccc(Cl)cc3)cc2[nH]1` gave CRFBP-R2 agonist -3, cardiac RTF act 0, IDE inh -1, CRFBP-R2 block 0, RTF Ca sens inh -7 and IDE act 3.
Screening Cc1ccccc1COc1ccc(/C(O)=C2/C(=O)C(=O)N(CCCn3ccnc3)C2c2ccco2)cc1 (centres undefined) returned CRFBP-R2 agonist -2, cardiac RTF act -2, IDE inh 18*, CRFBP-R2 block 54*, RTF Ca sens inh 0, IDE act -19, IDE cell inh cf 11 and HEK293 tox 13.
`COc1ccc2c(n1)Sc1nc3ccccc3nc1N2` gave CRFBP-R2 agonist 228*, cardiac RTF act 30*, IDE inh 28*, CRFBP-R2 block -189, RTF Ca sens inh -59, IDE act -35, IDE cell inh cf 55* and HEK293 tox 12.
Screening O=C(CC1SC(N2CCOCC2)=NC1=O)Nc1ccccc1Cl (centres undefined) returned CRFBP-R2 agonist 4, cardiac RTF act -2, IDE inh 4, CRFBP-R2 block 8, RTF Ca sens inh -4 and IDE act 5.
Screening CCC(=O)N1CCN(c2ccc(NC(=O)COc3ccc(CC)cc3)cc2)CC1 returned CRFBP-R2 agonist -1, cardiac RTF act -7, IDE inh 5, CRFBP-R2 block 7, RTF Ca sens inh 0 and IDE act -4.
Screening Cn1c(CCN2CCCCC2)nc2cc(NS(=O)(=O)c3ccc(Cl)cc3)ccc21 returned CRFBP-R2 agonist -1, cardiac RTF act -4, IDE inh 3, CRFBP-R2 block -11, RTF Ca sens inh 1 and IDE act 6.
Screening NC(=O)C1C2C=CC(C2)C1c1ccccc1 (centres undefined) returned CRFBP-R2 agonist 3, cardiac RTF act -2, CRFBP-R2 block -21, RTF Ca sens inh 2 and IDE act 5.
N#Cc1c(N)nc(SC2CCCCC2=O)c(C#N)c1-c1ccco1 (centres undefined) was read as CRFBP-R2 agonist 1, cardiac RTF act -5, IDE inh 4, CRFBP-R2 block 106*, RTF Ca sens inh -5 and IDE act -3.
Screening CC(=O)N/N=C/c1cc(C(C)(C)C)cc(/C=N/NC(C)=O)c1O returned CRFBP-R2 agonist 77*, IDE inh 48*, CRFBP-R2 block -66, IDE cell inh cf 29* and HEK293 tox 17.
Screening CC1c2cccn2CCN1S(=O)(=O)c1ccccc1 (centres undefined) returned CRFBP-R2 agonist 1, cardiac RTF act 6, IDE inh -5, CRFBP-R2 block -3, RTF Ca sens inh -6 and IDE act 4.
Screening CN(CC(=O)NCC1CCCCC1)CC(=O)Nc1ccc(F)cc1 returned CRFBP-R2 agonist -1, cardiac RTF act 0, IDE inh -2, CRFBP-R2 block 3, RTF Ca sens inh -1 and IDE act 1.
CS(=O)(=O)Oc1ccc2c(c1)O/C(=C\C=C\c1ccccc1)C2=O was read as CRFBP-R2 agonist 1, cardiac RTF act -2, IDE inh 33*, CRFBP-R2 block -12, RTF Ca sens inh -12, IDE act -11, IDE cell inh cf 18* and HEK293 tox 16.
`Cc1ccc(NC(=O)NC2CCCCCCC2)cc1` gave CRFBP-R2 agonist 2, cardiac RTF act -3, CRFBP-R2 block -19, RTF Ca sens inh -6 and IDE act 3.
Screening O=C(OCCN1C(=O)c2ccccc2C1=O)c1ccc(S(=O)(=O)N2CCCCCC2)cc1 returned CRFBP-R2 agonist -1, cardiac RTF act -5, IDE inh 3, CRFBP-R2 block -8, RTF Ca sens inh 2 and IDE act 4.
Cc1ccc2[nH]c3c(N4CCOCC4)ncnc3c2c1 was read as CRFBP-R2 agonist 0, cardiac RTF act -1, IDE inh 29*, CRFBP-R2 block 25, RTF Ca sens inh -2, IDE act -11, IDE cell inh cf 9 and HEK293 tox 21.
O=C(/C=C/c1ccccc1Cl)Nc1ccc(-c2nnc3n2CCCCC3)cc1 was read as CRFBP-R2 agonist -3, cardiac RTF act 11, IDE inh 31*, CRFBP-R2 block 17, RTF Ca sens inh -4, IDE act -2, IDE cell inh cf 1 and HEK293 tox 9.
Screening COc1cc(/C=C(\C#N)c2ccccn2)cc(OC)c1O returned CRFBP-R2 agonist 35, cardiac RTF act 3, IDE inh 160*, CRFBP-R2 block -33, RTF Ca sens inh -2, IDE act -166, IDE cell inh cf 52* and HEK293 tox 17.
OCCNc1ncnc2c1cnn2Cc1ccccc1 was read as CRFBP-R2 agonist 6, cardiac RTF act -6, CRFBP-R2 block 19, RTF Ca sens inh -2 and IDE act -2.
For COc1cc(/C=C(/C#N)C(=O)NC(C)c2ccccc2)cc(OC)c1O (centres undefined) the results were CRFBP-R2 agonist 35, cardiac RTF act -4, IDE inh 75*, CRFBP-R2 block -53, RTF Ca sens inh -10, IDE act -53, IDE cell inh cf 79* and HEK293 tox 10.
For Fc1ccc(-c2ccnc(=S)[nH]2)cc1 the results were CRFBP-R2 agonist 0, cardiac RTF act 0, IDE inh 40*, CRFBP-R2 block -4, RTF Ca sens inh -2, IDE act -24, IDE cell inh cf 8 and HEK293 tox 12.
`COc1ccc(C)cc1NC(=O)Cn1c(=O)oc2ccccc21` gave CRFBP-R2 agonist 0, cardiac RTF act 5, IDE inh -1, CRFBP-R2 block 16, RTF Ca sens inh -9 and IDE act 4.
`COC(C(=O)Nc1ccc(S(=O)(=O)Nc2ccc(F)cc2)cc1)c1ccccc1` (centres undefined) gave CRFBP-R2 agonist 12, cardiac RTF act 4, IDE inh -1, CRFBP-R2 block -36, RTF Ca sens inh -22 and IDE act 2.
Screening COc1ccccc1N=C1NC(=O)/C(=C/c2ccc(N(C)C)cc2)S1 returned CRFBP-R2 agonist 79*, cardiac RTF act 48*, IDE inh 53*, CRFBP-R2 block -86, RTF Ca sens inh -87, IDE act -70, IDE cell inh cf 56* and HEK293 tox 53*.
Screening O=C(NNC(=S)NC(=O)c1ccccc1Cl)c1cccc([N+](=O)[O-])c1 returned CRFBP-R2 agonist 65*, cardiac RTF act -1, IDE inh 3, CRFBP-R2 block 36, RTF Ca sens inh 2 and IDE act 4.
